Data from PubChem BioAssay AID1159580 (chemical genetic matrix, 2015).
Out of some 5,500 compounds screened, about 2,000 (36%) were called active. Not shown: some 18% with an inconclusive outcome. No stated cut-off is given here; in the data, active means normalized growth mostly below about 0.91 (no sharp cut-off); inconclusive means no clear call, values can overlap the other calls; inactive means mostly above about 0.92. Some of the results follow.

Assay: chemical genetic growth profiling, strain panel (AID 1159580);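 further: tested at 20 µM; growth read once vehicle control cultures reached saturation at 30 °C; 1 = growth at the plate median or of vehicle wells; lower values mean less growth of the strain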
Details: growth OD
[1] = S. cerevisiae deletion strains, locus YAL013W, strain DEP1, active compounds read low
[2] = S. cerevisiae deletion strains, locus YBR229C, strain ROT2, active compounds read low
[3] = S. cerevisiae deletion strains, locus YDL101C, strain DUN1, active compounds read low
[4] = S. cerevisiae deletion strains, locus YDR150W, strain NUM1, active compounds read low
[5] = S. cerevisiae deletion strains, locus YEL061C, strain CIN8, active compounds read low
[6] = S. cerevisiae deletion strains, locus YGR078C, strain PAC10, active compounds read low
[7] = S. cerevisiae deletion strains, locus YHR030C, strain SLT2, active compounds read low
[8] = S. cerevisiae deletion strains, locus YHR087W, strain rtc3, active compounds read low
[9] = S. cerevisiae deletion strains, locus YJL187C, strain SWE1, active compounds read low
[10] = S. cerevisiae deletion strains, locus YJR043C, strain POL32, active compounds read low
[11] = S. cerevisiae deletion strains, locus YJR075W, strain HOC1, active compounds read low
[12] = S. cerevisiae deletion strains, locus YLR039C, strain RIC1, active compounds read low
[13] = S. cerevisiae deletion strains, locus YLR058C, strain SHM2 (second series), active compounds read low
[14] = S. cerevisiae deletion strains, locus YLR085C, strain ARP6, active compounds read low
[15] = S. cerevisiae deletion strains, locus YLR262C, strain YPT6, active compounds read low
[16] = S. cerevisiae deletion strains, locus YML094W, strain GIM5, active compounds read low
[17] = S. cerevisiae deletion strains, locus YMR219W, strain ESC1, active compounds read low
[18] = S. cerevisiae deletion strains, locus YMR263W, strain SAP30, active compounds read low
[19] = S. cerevisiae deletion strains, locus YMR307W, strain GAS1, active compounds read low
[20] = S. cerevisiae deletion strains, locus YNL153C, strain GIM3, active compounds read low
[21] = S. cerevisiae deletion strains, locus YNL298W, strain CLA4 (second series), active compounds read low
[22] = S. cerevisiae deletion strains, locus YNL322C, strain KRE1, active compounds read low
[23] = S. cerevisiae deletion strains, locus YNR030W, strain Alg12, active compounds read low
[24] = S. cerevisiae deletion strains, locus YOL006C, strain TOP1, active compounds read low
[25] = S. cerevisiae deletion strains, locus YPL055C, strain LGE1, active compounds read low
[26] = S. cerevisiae deletion strains, locus YPL241C, strain CIN2, active compounds read low
[27] = S. cerevisiae deletion strains, locus YPR135W, strain CTF4, active compounds read low
[28] = S. cerevisiae deletion strains, locus YGR229C, strain SMI1, active compounds read low
[29] = S. cerevisiae deletion strains, locus YNL128W, strain TEP1, active compounds read low

Measured: normalized growth

Cc1oc(S(=O)(=O)N(C)C)cc1C(=O)O
inactive: [1] 1.03 | [2] 1 | [3] 0.952 | [4] 1 | [5] 1.02 | [6] 1.01 | [7] 1.06 | [8] 1.03 | [9] 0.997 | [10] 0.987 | [11] 1 | [12] 1.07 | [13] 1 | [14] 1.08 | [15] 1.01 | [16] 1.06 | [17] 1.01 | [18] 0.985 | [19] 0.976 | [20] 1.01 | [21] 1 | [22] 1 | [23] 1.02 | [24] 1.06 | [25] 1.08 | [26] 1.09 | [27] 1.34

O=C(CCCCCCCCCCCCC1CCCC1)Nc1ccc(S(=O)(=O)c2ccc(NC(=O)CCCCCCCCCCCCC3CCCC3)cc2)cc1
inactive: [1] 1.01 | S. cerevisiae deletion strains, locus YBR021W, strain FUR4, active compounds read low 1.04 | [2] 1.02 | S. cerevisiae deletion strains, locus YCL029C, strain bik1, active compounds read low 0.992 | S. cerevisiae deletion strains, locus YDL035C, strain GPR1, active compounds read low 1.02 | S. cerevisiae deletion strains, locus YDL074C, strain BRE1, active compounds read low 1.07 | [3] 1.03 | S. cerevisiae deletion strains, locus YDL134C, strain PPH21, active compounds read low 1.03 | S. cerevisiae deletion strains, locus YDL185W, strain tfp1, active compounds read low 1.01 | S. cerevisiae deletion strains, locus YDL192W, strain arf1, active compounds read low 0.997 | S. cerevisiae deletion strains, locus YDR101C, strain arx1, active compounds read low 0.989 | [4] 1.02 | S. cerevisiae deletion strains, locus YDR162C, strain NBP2, active compounds read low 1.03 | S. cerevisiae deletion strains, locus YDR318W, strain mcm21, active compounds read low 0.989 | S. cerevisiae deletion strains, locus YDR388W, active compounds read low 0.983 | S. cerevisiae deletion strains, locus YDR502C, strain sam2, active compounds read low 1 | [5] 1.02 | S. cerevisiae deletion strains, locus YER110C, active compounds read low 0.99 | S. cerevisiae deletion strains, locus YER155C, strain BEM2, active compounds read low 1.02 | S. cerevisiae deletion strains, locus YER167W, strain BCK2, active compounds read low 1.03 | S. cerevisiae deletion strains, locus YGL078C, strain dbp3, active compounds read low 0.992 | S. cerevisiae deletion strains, locus YGL086W, strain mad1, active compounds read low 1 | S. cerevisiae deletion strains, locus YGL248W, strain PDE1, active compounds read low 1.03 | [6] 1.03 | S. cerevisiae deletion strains, locus YGR135W, strain pre9, active compounds read low 1.01 | [28] 1.03 | S. cerevisiae deletion strains, locus YGR252W, strain gcn5, active compounds read low 0.984 | [7] 1.02 | S. cerevisiae deletion strains, locus YHR079C, strain IRE1 (second series), active compounds read low 0.99 | S. cerevisiae deletion strains, locus YHR094C, strain hxt1, active compounds read low 0.996 | S. cerevisiae deletion strains, locus YHR129C, strain ARP1, active compounds read low 1.02 | S. cerevisiae deletion strains, locus YHR200W, strain rpn10, active compounds read low 0.998 | S. cerevisiae deletion strains, locus YIL066C, strain RNR3, active compounds read low 1.02 | S. cerevisiae deletion strains, locus YIL073C, strain SPO22, active compounds read low 0.99 | S. cerevisiae deletion strains, locus YIL125W, strain kgd1, active compounds read low 1 | S. cerevisiae deletion strains, locus YIR030C, strain dcg1, active compounds read low 0.99 | S. cerevisiae deletion strains, locus YJL095W, strain BCK1, active compounds read low 1.04 | S. cerevisiae deletion strains, locus YJL134W, strain LCB3, active compounds read low 1.02 | S. cerevisiae deletion strains, locus YJL168C, strain set2, active compounds read low 1 | S. cerevisiae deletion strains, locus YJL187C, strain SWE1 (second series), active compounds read low 1.02 | [10] 1.03 | [11] 1.03 | S. cerevisiae deletion strains, locus YKL009W, strain mrt4, active compounds read low 0.991 | S. cerevisiae deletion strains, locus YKL068W, active compounds read low 1 | S. cerevisiae deletion strains, locus YKL085W, strain MDH1 (second series), active compounds read low 1 | S. cerevisiae deletion strains, locus YKL085W, strain MDH1, active compounds read low 1 | S. cerevisiae deletion strains, locus YKL190W, strain CNB1, active compounds read low 1.02 | S. cerevisiae deletion strains, locus YKR001C, strain vps1, active compounds read low 0.991 | [12] 1.04 | S. cerevisiae deletion strains, locus YLR058C, strain SHM2, active compounds read low 1.02 | S. cerevisiae deletion strains, locus YLR102C, strain apc9, active compounds read low 0.989 | [15] 1.03 | S. cerevisiae deletion strains, locus YLR268W, strain sec22, active compounds read low 0.997 | S. cerevisiae deletion strains, locus YLR330W, strain CHS5, active compounds read low 1.02 | S. cerevisiae deletion strains, locus YLR342W, strain FKS1 (second series), active compounds read low 1.03 | S. cerevisiae deletion strains, locus YLR371W, strain rom2, active compounds read low 1 | S. cerevisiae deletion strains, locus YLR418C, strain cdc73, active compounds read low 1 | S. cerevisiae deletion strains, locus YML016C, strain PPZ1, active compounds read low 1.03 | S. cerevisiae deletion strains, locus YML032C, strain rad52, active compounds read low 1 | S. cerevisiae deletion strains, locus YML124C, strain tub3, active compounds read low 0.99 | S. cerevisiae deletion strains, locus YMR078C, strain ctf18, active compounds read low 0.988 | S. cerevisiae deletion strains, locus YMR223W, strain ubp8, active compounds read low 0.989 | [18] 1.04 | [19] 0.981 | S. cerevisiae deletion strains, locus YNL067W, strain RPL9B, active compounds read low 1.04 | [29] 1.04 | [20] 1.02 | S. cerevisiae deletion strains, locus YNL233W, strain BNI4, active compounds read low 1.03 | S. cerevisiae deletion strains, locus YNL250W, strain rad50, active compounds read low 1 | S. cerevisiae deletion strains, locus YNL271C, strain bni1, active compounds read low 0.998 | S. cerevisiae deletion strains, locus YNL298W, strain CLA4, active compounds read low 1.01 | S. cerevisiae deletion strains, locus YNL307C, strain MCK1, active compounds read low 0.99 | [22] 1.02 | S. cerevisiae deletion strains, locus YNR052C, strain pop2, active compounds read low 0.993 | [24] 1.14 | S. cerevisiae deletion strains, locus YOL012C, strain htz1 0.857 | S. cerevisiae deletion strains, locus YOL147C, strain pex11, active compounds read low 0.992 | S. cerevisiae deletion strains, locus YOR061W, strain CKA2, active compounds read low 1.02 | S. cerevisiae deletion strains, locus YOR069W, strain VPS5, active compounds read low 1.01 | S. cerevisiae deletion strains, locus YOR136W, strain idh2, active compounds read low 0.994 | S. cerevisiae deletion strains, locus YOR144C, strain elg1, active compounds read low 0.993 | S. cerevisiae deletion strains, locus YOR184W, strain ser1, active compounds read low 0.99 | S. cerevisiae deletion strains, locus YOR316C, strain cot1, active compounds read low 0.998 | [25] 1.05 | [26] 1.01 | S. cerevisiae deletion strains, locus YPR119W, strain clb2, active compounds read low 0.984 | S. cerevisiae deletion strains, locus YPR141C, strain kar3, active compounds read low 0.996 | S. cerevisiae deletion strains, locus YPR163C, strain tif3, active compounds read low 0.993 | S. cerevisiae deletion strains, locus YPR167C, strain met16, active compounds read low 0.997 | S. cerevisiae deletion strains, strain wtn01, active compounds read low 0.997 | S. cerevisiae strains, strain wild type, active compounds read low 1.01

Cc1[nH]ncc1-c1ccccc1
inactive: [1] 1 | [2] 0.978 | S. cerevisiae deletion strains, locus YCL061C, strain MRC1, active compounds read low 0.973 | [3] 0.979 | [4] 1.01 | [5] 0.986 | [6] 0.998 | [28] 0.999 | [7] 0.981 | [8] 1.02 | [9] 0.983 | [10] 0.984 | [11] 1.02 | [12] 0.873 | [13] 0.986 | [14] 0.994 | [15] 0.896 | [16] 0.974 | [17] 0.995 | [18] 0.967 | [19] 0.933 | [29] 0.993 | [20] 0.961 | [21] 0.98 | [22] 1.01 | [23] 0.991 | [25] 1.07 | [26] 0.986 | [27] 0.921
